The text below walks through data of PubChem BioAssay (NCI).

Compounds without any hit were thinned out: in the full panel of roughly 83,000, 20% have a hit.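 The endpoint reported here, percent growth, reads 100 for growth as untreated, 0 for no net growth and -100 for all cells dead.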 A number with no mark means an inactive call. The source made the active and inactive calls. Rule for the calls: active = growth percent below 10; inactive = the rest.

Common to all, as to experiment: NCI-60 one-dose screen, 48 h (100 = growth as untreated, 0 = no growth, -100 = all killed)
Holding throughout (conditions): 10 µM

Assay [1] has as its system NCI-H23 lung.
For assay [2], the system named is NCI-H226 lung.
Assay [3] deals with NCI-H460 lung.
The test system of assay [4] is HOP-92 NSCLC.
The subject of assay [5] is A549/ATCC NSCLC.
Assay [6] has as its system 786-0 renal.
In assay [7] the test system is COLO 205 colon.
Assay [8] concerns NCI-H522 lung.
In assay [9] the test system is NCI-H322M lung.
In assay [10] the test system is HOP-62 NSCLC.

Turning to `C[C@]12CCC3c4ccc(O)cc4C[C@@H](CCCCCCCCCS(=O)CCCC(F)(F)C(F)(F)F)C3C1CC[C@@H]2O` (stereo partly specified), the growth in [1] is 84.8%; in assay [2] it was 94.2%; in [3] it was 67.7%; in assay [4], 78%; in [5] it was 67.9%; in [6] it was 96.1%. Also, the growth in assay [7] is 93.7%.

As to `COc1cc(NC(=O)C2=C(N3CCOCC3)/C(=C/c3ccc(Cl)cc3)CC2)cc(OC)c1OC`, the growth was 94.6% in assay [1]; 86.1% in assay [2]; 99.6% in assay [3]; 65.3% in assay [4]; 29.2% in assay [8]; 40.8% in assay [5]. Moreover, the growth in assay [6] is 93.2%; in assay [7] it was 98.5%.

For the compound `CCn1c(CSc2nc3ccccc3c(=O)n2CCc2ccccc2)n[nH]c1=S`, the growth in assay [1] was 65.6%; in assay [2], 78.1%; in assay [3], 96.5%; in assay [4], 85.9%; in assay [8], -5% (active); in assay [5], 84.6%. Besides, the growth in assay [6] was 81.7%; in [7], 105%.

For the compound `COc1ccc(-c2nn(-c3cccc(Cl)c3)cc2-c2c(C#N)c(=O)n3[nH]c(-c4ccccc4)nc3c2C#N)cc1`, the growth in assay [1] is 81.1%; in assay [2], 88%; in assay [3] it was 105%; in [4], 93.3%; in assay [8], 72.4%; in assay [5], 98.9%. In addition, the growth in assay [6] is 89.4%; in assay [7], 123%.

Turning to `Cc1cc(O)ccc1C1=NN(c2ccc(S(C)(=O)=O)cc2)C(=O)CC1`, the growth was 32.9% in [1]; 93.3% in assay [2]; 73.1% in [3]; 92.8% in [4]; 2.39% (active) in assay [8]; 72.2% in assay [5]. Besides, the growth in [6] was 84.1%; in assay [7], 65.8%.

With `COC(=O)C1OC1c1cc([N+](=O)[O-])ccc1OC` (stereo unspecified), the growth in assay [1] was 93%; in assay [2], 100%; in assay [3], 109%; in assay [4], 106%; in assay [8], 110%; in assay [5] it was 103%. Further, the growth in [6] was 104%; in [7], 111%.

Regarding `COc1ccc(-c2nn(-c3cccc(Cl)c3)cc2C=C(C#N)C#N)cc1`, the growth in assay [1] was -45.2% (active); in [2], 25.4%; in assay [3], 1.56% (active); in assay [4], 11%; in [8] it was -12.1% (active); in assay [5], 19.1%. For the same compound, the growth in [6] was -8.39% (active); in assay [7], -9.68% (active).

With `OC[C@H]1OC([S-])[C@H](O)[C@@H](O)[C@@H]1O.[Au+]` (stereo partly specified), the growth was 77.2% in [1]; 103% in [2]; 110% in assay [3]; 75.6% in assay [4]; 95.7% in assay [5]; 87.3% in assay [6]. The growth in [7] was 114%.

With `CCN(CC)CCN1c2nc3ccccc3cc2Sc2cc3ccccc3nc21`, the growth in assay [1] is -5.59% (active); in assay [2], -10.6% (active); in assay [3], -95.2% (active); in assay [4], -12.9% (active); in assay [8] it was -69.4% (active); in assay [6] it was -40% (active). Besides, the growth in assay [7] was -73.9% (active).

`COc1cc(/C=C/c2cc(/C=C/c3ccc(O)c(OC)c3)[nH]c(=O)n2)ccc1O`: the growth in [1] is 62.8%; in assay [2], 76.2%; in [3], 69.7%; in assay [4], 33.7%; in assay [8], 54.6%; in assay [5] it was 71.7%. The growth in assay [6] is 82.6%; in assay [7] it was 51.8%.

In the case of `CC(C1=C(CN(C(=O)Cc2cn(-c3ccccc3)nc2-c2ccc(Cl)cc2)C(C)C)Cc2ccccc21)c1ccccn1` (stereo unspecified), the growth is 55.3% in assay [1]; 69.9% in assay [2]; 53.1% in assay [3]; 62.2% in assay [4]; 44.2% in assay [8]; 61% in [5]. Besides, the values for the growth in assay [6] and in assay [7] were 68.2% and 66.7%, respectively.

Consider `COc1ccc(-c2csc(NC(=O)c3ccc(Cc4n[nH]c(=O)c5cccnc45)cc3)n2)cc1`, for which the growth is 80.4% in assay [1]; 71.4% in assay [2]; 97.4% in assay [3]; 75.3% in assay [4]; 80.7% in [8]; 101% in assay [5]. Moreover, the results for the growth in assay [6] and in [7] were 99.2% and 110%, respectively.

On to `CCOC(=O)C1=CSC2=NC3=C(CCC/C3=C\c3ccc(Cl)cc3)C(c3ccc(Cl)cc3)N12` (stereo unspecified), for which the growth in [1] was 83.8%; in assay [2], 92.2%; in [3] it was 102%; in assay [4], 96.2%; in assay [8], 93.5%; in [5], 96.5%. Further, the figures for the growth in assay [6] and in [7] were 101% and 105%, respectively.

Regarding `O=S(=O)(O)c1ccc(Cl)cc1`, the growth in assay [1] was 96%; in assay [2], 97.3%; in [3] it was 103%; in assay [4] it was 117%; in assay [8], 94.6%; in assay [5] it was 97%. The results for the growth in [6] and in assay [7] were 111% and 109%, respectively.

As to `COc1ccc(-c2nn(-c3cccc(Cl)c3)cc2/C=C2\NC(=S)N(c3ccc(Cl)cc3)C2=O)cc1`, the growth in assay [1] was -7.88% (active); in [2], -42.5% (active); in assay [3] it was 11%; in assay [4], 29.3%; in assay [8], -37.7% (active); in [5], 18.8%. The growth was 46.6% in assay [6] and 36.9% in [7].

Regarding `Nc1nc(-c2cccnc2)nc2c1sc(=S)n2-c1ccccc1`, the growth is 103% in [1]; 95.8% in assay [2]; 97.2% in assay [3]; 83.4% in assay [8]; 76.2% in assay [5]; 98.7% in assay [6]. The growth in assay [7] is 108%.

In the case of `O=S(=O)(NCCCNc1nccc(-c2cn(-c3ccccc3)nc2-c2ccc(Cl)c(O)c2)n1)c1ccccc1`, the growth was 78.5% in assay [1]; 76.3% in [2]; 46.3% in [3]; 65.6% in assay [8]; 37.3% in [5]; 68% in assay [6]. Moreover, the growth in assay [7] was 69.4%.

For the compound `C=C/C(C)=C/C[C@]1(C)[C@H](C)[C@@H](OC(=O)CCC)[C@H](O)[C@@]23C(=C[C@H](OC)C[C@@H]12)[C@@H](OC(=O)CCC)O[C@H]3OC(C)=O`, the growth in assay [1] was -15.9% (active); in [2] it was -52.9% (active); in [3], 2.97% (active); in [8], -80.9% (active); in assay [5], 12.5%; in assay [6] it was -79.9% (active). Also, the growth in [7] was -53.3% (active).

With `CCn1cc(CNc2ccc(C(=O)Nc3ccc4ccccc4c3)cc2)c(C)n1`, the growth in [1] was 52.9%; in assay [2] it was 51%; in assay [3], 62.9%; in assay [8] it was 74.7%; in assay [5], 63.4%; in assay [6], 75.3%. For the same compound, the growth in assay [7] was 69.2%.

Consider `COc1ccc(-c2cc(-c3cc(OC)ccc3OC)nc(N)c2C#N)cc1`, for which the growth in assay [1] is 68.8%; in assay [2] it was 63.7%; in assay [3], 52.5%; in [8], 23.6%; in assay [5], 62.6%; in assay [6], 66.2%. In addition, the growth in [7] is 57.1%.

Take `CN1CCc2c(sc3nc4n(-c5ccc(Cl)cc5)c(=O)[nH]n4c(=O)c23)C1`: the growth is 97.4% in assay [1]; 94.7% in assay [2]; 77.9% in [8]; 74.7% in [5]; 84.8% in assay [6].

For `c1cnc2[nH]cc(-c3nc(-c4ccsc4)cs3)c2c1`, the growth in [1] is 80.2%; in assay [2] it was 74.4%; in [3] it was 109%; in assay [8] it was 79.4%; in [6], 107%; in assay [7], 117%.

With `CC(C)[N+]1(C)C2CC[C@@H]1CC(OC(=O)C(CO)c1ccccc1)C2` (stereo partly specified), the growth in [1] is 92%; in assay [2] it was 103%; in assay [3] it was 108%; in assay [5], 92.3%; in assay [6], 103%; in [7] it was 113%.

Take `CCn1c2ccc(O)cc2c2c(C)c3c[n+](C)ccc3c(C)c21`: the growth is 19.2% in [1]; 26.1% in assay [2]; 7.28% (active) in assay [3]; -0.0478% (active) in assay [8]; 37.5% in assay [5]; 13.7% in assay [6]. Besides, the growth in assay [7] is 43.6%.

As for `Cc1ccc(NC(=O)N2CCCCC2)cc1[N+](=O)[O-]`, the growth in [1] was 91.1%; in assay [2], 94.9%; in [3], 108%; in [8], -29.1% (active); in assay [6], 102%; in [7] it was 99.4%.

Consider `COc1cc(CNC(=O)C2CSC3(C)c4ccccc4C(=O)N23)cc(OC)c1OC` (stereo unspecified), for which the growth in assay [1] was 96.9%; in assay [9], 99.7%; in assay [10] it was 90.1%; in assay [3], 106%; in assay [4] it was 88.4%; in [8], 68.8%. Also, the figures for the growth in [5], in assay [6] and in [7] were 83.1%, 102% and 105%, respectively.
